# pPAFAH FP inh: pPAFAH enzyme inhibitors, primary screen, biochemical, fluorescence polarization, human. recombinant pPAFAH, FP-rhodamine probe fluorescence polarization. inhibition, % at 3.39 µM. 1.5% of 330,000 active. AID 463082, 2010;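 active = inhibition above the mean inhibition across the screen plus 3 SD, cut at about 25% in these data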;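 note: inhibitors block binding of the rhodamine activity-based probe so polarization drops; 0% = enzyme with DMSO and 100% = wells lacking pPAFAH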
# Target sequence (Q13093 whole entry, looked up): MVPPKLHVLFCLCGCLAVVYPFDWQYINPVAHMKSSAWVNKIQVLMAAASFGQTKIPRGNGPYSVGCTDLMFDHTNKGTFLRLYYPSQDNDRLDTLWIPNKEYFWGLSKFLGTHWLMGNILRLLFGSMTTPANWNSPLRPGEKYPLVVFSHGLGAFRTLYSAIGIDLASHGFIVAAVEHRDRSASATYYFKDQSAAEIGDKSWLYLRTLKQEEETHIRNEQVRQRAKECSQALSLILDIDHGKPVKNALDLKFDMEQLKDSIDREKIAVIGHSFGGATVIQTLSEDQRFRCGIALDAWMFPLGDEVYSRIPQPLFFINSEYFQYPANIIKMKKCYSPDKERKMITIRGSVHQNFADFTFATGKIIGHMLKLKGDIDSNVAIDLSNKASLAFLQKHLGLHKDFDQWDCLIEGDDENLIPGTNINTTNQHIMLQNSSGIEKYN
# PAFAH1B2 inh: PAFAH1B2 enzyme inhibitors, primary screen, biochemical, fluorescence polarization, human; Platelet-activating factor acetylhydrolase IB subunit alpha2 (Homo sapiens), P68402; recombinant PAFAH1B2, FP-rhodamine activity probe; inhibition, % at 3.39 µM; 1.2% of 340,000 active; AID 492953, 2010;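 active = inhibition above the mean of all tested compounds plus 3 SD, cut at about 24% in these data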;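 note: 0% = enzyme with DMSO and 100% = wells lacking PAFAH1B2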
# M18AAP inhibitor: PfM18AAP inhibitors, malaria aminopeptidase, primary screen, biochemical, QFRET, recombinant enzyme. M18 aspartyl aminopeptidase (Plasmodium falciparum 3D7). H-Glu-NHMec fluorogenic cleavage. inhibition, % at 7.35 µM. 1.2% of 290,000 active. AID 1822, 2009;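 active = inhibition above the campaign mean inhibition over all tested compounds plus 3 SD, cut at about 28% in these data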;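 note: 0% = plate median of test compound wells and 100% = 2 mM ZnCl2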
# PAFAH1B3 inh: PAFAH1B3 enzyme inhibitors, primary screen, biochemical, fluorescence polarization, human. recombinant PAFAH1B3, FP-rhodamine probe. inhibition, % at 3.39 µM. 0.28% of 340,000 active. AID 492972, 2010;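 active = inhibition above the screen-wide average of all tested compounds plus 3 SD, cut at about 25% in these data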;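 note: 0% = enzyme with DMSO only and 100% = wells lacking PAFAH1B3 protein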
# DSG3 Ab inh: inhibitors of pemphigus antibody binding to DSG3, primary screen, biochemical, bead-based, flow cytometry, scFv-GFP. AID 588358, 2011. Desmoglein-3 (Homo sapiens), P32926. DSG3-coupled beads, scFv-anti-DSG3-GFP binding; hits give low values. binding (percent of control), % at 10 µM. 0.48% of 310,000 active;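 active = binding more than 3 SD below its plate's average and above zero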;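 note: hits lower antibody fragment binding to DSG3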
# PAFAH2 FP inh: PAFAH2 enzyme inhibitors, primary screen, biochemical, fluorescence polarization, human. inhibition, % at 3.39 µM. 0.99% of 340,000 active. AID 492956, 2010. recombinant PAFAH2, FP-rhodamine activity probe. Platelet-activating factor acetylhydrolase 2, cytoplasmic (Homo sapiens), Q99487;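 active = inhibition above the mean over all tested compounds plus 3 SD, cut at about 30% in these data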;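 note: inhibitors block probe labeling of enzyme so polarization drops; 0% = enzyme with DMSO and 100% = wells lacking PAFAH2 protein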
# * hit, by the source's call; ? = inconclusive; / = no result shown. Hits are enriched below; roughly 3.8% of the tested compounds scored in any of these assays.
SMILES,pPAFAH FP inh,PAFAH1B2 inh,M18AAP inhibitor,PAFAH1B3 inh,DSG3 Ab inh,PAFAH2 FP inh
CCOc1ccc(C)cc1S(=O)(=O)n1cnc2ccccc21,-3,2,-9,12,91,4
N=c1c[n+](-c2ccc(Cl)cc2)[n-]o1,9,31*,2,-1,102,9
Cc1ccc(C(C(=O)NC2CCCC2)N(CCCO)C(=O)Cn2nnc(-c3ccc(C)o3)n2)cc1 (stereo unspecified),-2,4,-9,4,/,-2
COc1cc(C2Nc3cccc4cccc(c34)N2)ccc1OC(C)=O,11,10,-2,38*,81,5
COc1cc(-c2nc3ccc(C)cn3c2NCc2ccccc2)ccc1-c1cccc(Cl)c1,30*,0,/,6,100,2
COc1ccc(NC(=O)CSc2nnc(Cc3cccn3C)n2-c2ccc(C)cc2)cc1OC,32*,3,3,4,97,3
Cc1ccc(NC(=O)CNc2cccc(S(=O)(=O)N3CCCCC3)c2)cc1F,31*,-2,/,2,101,-5
C#CCCc1ccccc1/C=[N+](/C)[O-],6,3,/,-1,105,-2
CC(=O)c1sc(C(C)(C)C)cc1NC(=O)CCC(=O)O,1,6,2,2,112,2
Oc1cc2c(cc1O)C(c1ccccc1)CNCC2 (stereo unspecified),2,-2,/,6,96,-5
CCCCNC(=O)CSc1nc2ccsc2c(=O)n1CCCC(=O)NCCc1ccc(S(N)(=O)=O)cc1,7,10,-15,7,109,0
COc1ccc(S(=O)(=O)N2CCN(C(=O)c3ccco3)CC2)cc1C(C)(C)C,2,6,1,6,107,-7
C[C@H](CO)N1C[C@H](C)[C@@H](CN(C)C(=O)Nc2ccccc2)Oc2c(NC(=O)Nc3ccc(C(F)(F)F)cc3)cccc2C1=O,-3,36*,/,6,103,-14
O=C(COC(=O)C1(c2ccccc2F)CCCC1)N1CCc2ccccc21,4,4,1,7,94,-2
Cc1c(S(=O)(=O)c2ccccn2)c(N)n(Cc2ccccc2)c1C,-4,/,2,/,99,/
CCn1c(=O)n(CC)c2cc(N3CCCC3)c(NC(=O)c3cc(Br)ccc3OC)cc21,-2,/,30*,/,/,/
c1ccc(CNc2nc(CN3CCOCC3)nc3scc(-c4ccccc4)c23)cc1,34*,4,4,1,107,0
COc1ccc(NC(=O)COC(=O)c2ccc(-n3nc(C)cc3C)cc2)cc1OC,27*,2,/,13,?,7
Cc1cc(NS(=O)(=O)c2ccc(Nc3nc(-c4sc(NC(=O)c5ccccc5)nc4C)cs3)cc2)no1,69*,/,0,/,/,/
Cc1ccsc1C(=O)OCC(=O)NC1CCCCC1,/,/,/,/,109,/
CO/N=C(/COc1ccc(F)cc1)c1ccc(OC)cc1,7,3,2,2,72*,0
O=C(COC(=O)c1ccc(O)cc1)Nc1ccc(Cl)cc1,27*,/,0,/,/,/
COc1ccc2c(c1OC)C(=O)N1C2SC(C)(C)[C@H]1C(=O)NC(C)C (stereo partly specified),4,6,-2,3,103,-12
COc1cccc(C(=O)N2CCC(n3nccc3NC(=O)C(OC)c3ccccc3)CC2)c1 (stereo unspecified),-3,6,0,7,/,0
Cc1cc(C)nc(SCC(=O)NN=Cc2ccc(C)o2)n1,3,1,/,-2,/,10
SMILES,pPAFAH FP inh,PAFAH1B2 inh,M18AAP inhibitor,PAFAH1B3 inh,DSG3 Ab inh,PAFAH2 FP inh
Cc1ccc(NC(=O)C2CCN(c3ncnc4c3nc3n4CCCCC3)CC2)nc1,5,0,3,-3,?,-4
CCn1c(SCC(=O)NCc2ccccc2)nnc1C(CO)NC(=O)c1ccccc1 (stereo unspecified),3,0,-2,6,103,4
O=C(O)COc1ccccc1-c1nc(-c2ccccc2)c(-c2ccccc2)[nH]1,15,36*,-3,6,110,18
N#C/C(C(=O)NCc1ccccc1)=C1/N=C(NC(=O)c2cccs2)c2ccccc21,-1,-2,7,0,85*,0
O=C(O)c1ccc(NCc2ccc3c(c2)OCO3)cc1,-4,25*,0,-2,103,2
Cc1c(C(=O)N(C)c2ccc(Cl)cc2)cnn1-c1ccccc1,-4,8,5,12,104,-4
CS(=O)(=O)c1cc(C(=O)O)cc(NCc2ccccc2)c1Oc1ccccc1,/,/,/,/,98,/
O=C(COC(=O)c1ccc(Cl)nc1)NCc1ccco1,7,-1,0,-4,103,3
N/C(=N/OC(=O)c1ccccc1Cl)c1ncc([N+](=O)[O-])s1,13,26*,12,11,98,18
CS(=O)(=O)N1CCSC1c1ccc(Br)cc1 (stereo unspecified),2,26*,1,7,87,-2
CN(Cc1ccc(Cl)c(Cl)c1)C(=O)C1CC(=O)N(c2ccc3c(c2)OCCO3)C1 (stereo unspecified),/,/,/,/,92,/
Cn1ncn2c(=O)c3c(nc12)-c1ccccc1CC31CCCC1,5,6,6,3,99,-8
O=[N+]([O-])c1ccc(N/N=C/c2cccc(O)c2)cc1,19,-4,28*,8,220,-1
COCCNC(=O)C(Cc1c[nH]c2ccccc12)NC(=O)OCc1ccccc1 (stereo unspecified),6,1,-14,10,111,1
COc1ccccc1-c1cc(C(=O)NCCc2ccccc2)no1,2,0,-1,6,99,-4
COc1cc(OC)c(OC)cc1CNC(=O)c1cccc(S(=O)(=O)N2CCc3ccccc3C2)c1,/,-3,/,-2,106,0
O=C(CCNS(=O)(=O)c1ccccc1)NCCCSc1ccccc1,4,36*,-13,6,?,5
Cc1ccc(S(=O)(=O)N2CCN(C(=O)c3ccccc3Cc3ccccc3)CC2)c(C)c1,4,27*,10,-2,104,-1
CCOc1ccc(NC(=O)N2CCC(C(N)=O)(N3CCCCC3)CC2)cc1,1,0,28*,2,93,-7
Cc1ccc(C(C(=O)NC2CCCC2)N(C(=O)CCC(=O)Nc2cc(C)on2)c2ccccc2)cc1 (stereo unspecified),0,2,-3,0,90,2
CC1(C(=O)NCc2ccc(F)cc2)Oc2ccccc2NC1=O (stereo unspecified),0,30*,-4,8,/,-3
CCOc1cc(C=O)ccc1OCCSc1ccc(C)cc1,16,30*,1,4,106,-4
COc1ccccc1CNC(=O)CCS(=O)(=O)Cc1ccc(C)cc1,18,6,-3,6,78,-1
O=C(O)c1ccccc1C=NNc1ccccn1,/,1,/,6,97,4

# Bioassay records (PubChem BioAssay)
